Active and inactive are the calls of the source. Unless noted, how the calls were made is not given here.
Key:
[1] = anti-His antibody binders, primary screen, artefact control for SMM control protein annotation, biochemical, small-molecule microarray, 635 nm fluorescence (AID 1128); details: anti-His Alexa647 antibody binding, higher = more signal;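 further: score merges feature fluorescence with signal-to-noise for each printed compound spot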
[2] = system: Human papillomavirus type 1a E7 protein (residues 1-88); test: HPV1a E7 small-molecule binders, primary screen, biochemical, small-molecule microarray, residues 1-88, 635 nm (AID 1129); details: small-molecule microarray binding, fluorescence 635 nm; higher = more signal
[3] = target: Focal adhesion kinase 1 (Homo sapiens) (UniProt Q05397); test: small-molecule microarray binders of FAK, primary screen, biochemical, 635/667 nm fluorescence, BSA, DTT (AID 1130); details: PTK2 binding, 635 nm fluorescence, higher = more signal;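 further: composite of spot emission at 667 nm and signal to noise over triplicate slides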
[4] = system: Fibrinogen (Alexa647-labelled); test: fibrinogen binders on compound microarrays, profiling panel, artefact control for SMM control-protein annotation, biochemical, small-molecule microarray, 635/667 nm fluorescence (AID 1131); details: fibrinogen-A647 binding fluorescence, higher = more signal;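 further: z-score merges 667 nm fluorescence with per-spot signal-to-noise over triplicate slides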
[5] = target: Follistatin (Homo sapiens) (UniProt P19883); test: follistatin binders on small-molecule microarrays, primary screen, biochemical, small-molecule microarray, 635/667 nm fluorescence (AID 1132); details: FST binding, 635 nm fluorescence, higher = more signal
[6] = target: Fibroblast growth factor 2 (Homo sapiens) (UniProt P09038); test: FGF2 binders on small-molecule microarrays, primary screen, biochemical, small-molecule microarray, 635/667 nm fluorescence (AID 1133); details: small-molecule microarray binding, FGF2, fluorescence 635/667; higher = more signal
[7] = mitochondrial membrane potential change in A549 cells, profiling panel, cell-based, JC-1 fluorescence, basal, 24 h, 100 nL (AID 1138); details: higher = more signal;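 further: A549 lung adenocarcinoma cells under basal conditions with no added stimulus; test concentration not given here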
Lefty1 = Lefty1 binders on small-molecule microarrays, primary screen, biochemical, small-molecule microarray, 635/667 nm fluorescence (AID 1139); details: small-molecule microarray binding, fluorescence 635/667; higher = more signal
[8] = system: wheat germ agglutinin (Triticum aestivum), Alexa647-labelled; test: wheat germ agglutinin binders on compound microarrays, profiling panel, artefact control for SMM control-protein annotation, biochemical, small-molecule microarray, 635/667 nm fluorescence (AID 1140); details: WGA-A647 binding, 635 nm fluorescence, higher = more signal;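 further: score merges 667 nm feature emission with signal to noise over triplicate slides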
[9] = target: Luciferin 4-monooxygenase (Photinus pyralis) (UniProt P08659); test: firefly luciferase enzyme inhibitors, primary screen, biochemical, luminescence, purified enzyme, 2006 set (AID 1141); details: SteadyGlo luminescence, 30 min, higher = more signal, called active from +8 up or from −8 down;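 further: cell-free assay with purified firefly luciferase at 100 ng per well in PBS; test concentration not given here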
[10] = system: Wnt5a (protein binding on small-molecule microarray); test: Wnt5a binders on small-molecule microarray, primary screen, biophysical, 635/667 nm fluorescence (AID 1142); details: 635 nm fluorescence, higher = more signal;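 further: fluorescence read at 667 nm with signal to noise per printed feature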
[11] = cell viability in Huh7 cells, primary screen, cytotoxicity control for HCV replication inhibitor project, CellTiter-Glo luminescence, basal, 48 h (AID 1143); details: Huh7 HCV replicon, higher = more signal, called active from +8 up or from −8 down;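 further: Huh7 hepatoma cells carrying a hepatitis C replication reporter with no stimulus; test concentration not given here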
[12] = P. aeruginosa biofilm formation inhibitors, primary screen, PAO1 strain, BacTiter-Glo luminescence, LB-PBS (AID 1144); details: 12 h, higher = more signal
[13] = CREB reporter modulators without forskolin, primary screen, cell-based, PC12, CRE-LacZ reporter, unstimulated (AID 1145); details: no forskolin, luminescence, 4.5 h, higher = more signal, called active from +8 up or from −8 down
[14] = CREB reporter modulators under forskolin, primary screen, cell-based, PC12, CRE-LacZ reporter, forskolin-stimulated (AID 1146); details: luminescence, 4.5 h, higher = more signal, called active from +8 up or from −8 down;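 further: PC12 cells with 6xCRE LacZ reporter stimulated by forskolin 10 µM; beta-galactosidase reporter signal reflecting CREB driven transcription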
[15] = target: Streptavidin (Streptomyces avidinii) (UniProt P22629); test: streptavidin binders on small-molecule microarray, primary screen, artefact control for SMM compound annotation, biophysical, 635/667 nm fluorescence (AID 1147); details: streptavidin binding, higher = more signal;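 further: signal reflects streptavidin binding to arrayed compounds as a control protein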
[16] = small-molecule binders of probe aInhba, primary screen, biochemical, small-molecule microarray, 635/667 nm fluorescence (AID 1148); details: higher = more signal;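 further: score merges 667nm spot fluorescence with signal-to-noise for antibody binding to printed compounds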
Torsin-1A (Homo sapiens) [17] = target: Torsin-1A (Homo sapiens) (UniProt O14656); test: torsin A binders from cell lysate, primary screen, small-molecule microarray, wild-type, 635/667 nm (AID 1149); details: COS7 hTOR1A-WT lysate, 635 nm fluorescence, higher = more signal
Torsin-1A (Homo sapiens) [18] = target: Torsin-1A (Homo sapiens) (UniProt O14656); test: small-molecule binders of mutant TOR1A in lysate, primary screen, cell lysate, small-molecule microarray, COS7 lysate, 635/667 nm fluorescence (AID 1150); details: COS7 hTOR1A mutant lysate, 635 nm fluorescence, higher = more signal;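 further: score pools 667 nm emission and signal to noise measuring lysate protein binding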
[19] = system: Sonic hedgehog protein (Shh); test: small-molecule binders of Shh protein, primary screen, biochemical, small-molecule microarray, 635/667 nm fluorescence (AID 1151); details: small-molecule microarray binding, 635 nm fluorescence; higher = more signal;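 further: Shh protein binding to compounds spotted on small-molecule microarray slides; score combines spot fluorescence intensity with signal-to-noise across triplicate slides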

Sequence of Focal adhesion kinase 1 (Homo sapiens) (Q05397 whole entry, looked up): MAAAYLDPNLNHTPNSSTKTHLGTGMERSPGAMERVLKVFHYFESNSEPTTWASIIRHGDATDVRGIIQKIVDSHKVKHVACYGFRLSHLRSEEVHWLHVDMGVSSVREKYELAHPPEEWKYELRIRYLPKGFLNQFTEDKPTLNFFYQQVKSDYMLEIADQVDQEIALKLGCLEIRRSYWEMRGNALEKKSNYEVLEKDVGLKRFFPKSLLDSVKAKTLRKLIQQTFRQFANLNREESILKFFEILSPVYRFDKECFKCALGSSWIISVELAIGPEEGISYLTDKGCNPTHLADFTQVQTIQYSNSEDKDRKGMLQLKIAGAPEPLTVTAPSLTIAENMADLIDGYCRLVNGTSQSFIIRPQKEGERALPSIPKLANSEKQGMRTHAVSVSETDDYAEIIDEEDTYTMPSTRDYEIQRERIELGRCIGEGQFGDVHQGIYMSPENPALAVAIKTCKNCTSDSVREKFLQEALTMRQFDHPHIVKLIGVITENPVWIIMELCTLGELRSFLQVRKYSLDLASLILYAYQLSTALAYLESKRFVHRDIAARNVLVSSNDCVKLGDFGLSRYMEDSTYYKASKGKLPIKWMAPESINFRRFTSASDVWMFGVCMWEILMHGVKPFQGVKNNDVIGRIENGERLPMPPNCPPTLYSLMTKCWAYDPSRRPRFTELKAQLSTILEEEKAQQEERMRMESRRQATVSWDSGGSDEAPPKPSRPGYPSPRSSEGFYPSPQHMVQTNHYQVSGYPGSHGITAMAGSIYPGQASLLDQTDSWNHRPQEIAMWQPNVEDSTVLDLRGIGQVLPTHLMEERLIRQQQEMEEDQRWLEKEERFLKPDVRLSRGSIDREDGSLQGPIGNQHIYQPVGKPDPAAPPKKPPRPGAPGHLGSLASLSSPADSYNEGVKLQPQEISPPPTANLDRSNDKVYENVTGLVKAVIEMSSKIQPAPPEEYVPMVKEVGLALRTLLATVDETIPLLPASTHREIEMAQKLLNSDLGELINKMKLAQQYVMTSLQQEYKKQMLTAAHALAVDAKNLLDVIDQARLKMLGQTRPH
Sequence of Torsin-1A (Homo sapiens) (O14656 whole entry, looked up): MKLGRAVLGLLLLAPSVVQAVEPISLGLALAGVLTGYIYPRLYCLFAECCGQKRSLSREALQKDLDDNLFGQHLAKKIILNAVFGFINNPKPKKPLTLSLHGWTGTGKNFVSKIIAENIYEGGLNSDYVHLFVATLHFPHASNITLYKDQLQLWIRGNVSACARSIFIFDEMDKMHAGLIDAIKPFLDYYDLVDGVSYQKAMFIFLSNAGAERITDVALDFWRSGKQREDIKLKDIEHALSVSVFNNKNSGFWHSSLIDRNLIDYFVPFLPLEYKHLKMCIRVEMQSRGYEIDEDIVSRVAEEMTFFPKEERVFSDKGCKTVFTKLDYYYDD
Sequence of Streptavidin (Streptomyces avidinii) (P22629 whole entry, looked up): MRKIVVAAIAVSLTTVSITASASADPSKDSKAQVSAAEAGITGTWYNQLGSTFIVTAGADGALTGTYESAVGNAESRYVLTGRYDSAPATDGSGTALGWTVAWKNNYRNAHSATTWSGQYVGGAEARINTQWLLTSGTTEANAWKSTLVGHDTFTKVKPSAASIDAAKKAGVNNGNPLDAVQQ
Sequence of Luciferin 4-monooxygenase (Photinus pyralis) (P08659 whole entry, looked up): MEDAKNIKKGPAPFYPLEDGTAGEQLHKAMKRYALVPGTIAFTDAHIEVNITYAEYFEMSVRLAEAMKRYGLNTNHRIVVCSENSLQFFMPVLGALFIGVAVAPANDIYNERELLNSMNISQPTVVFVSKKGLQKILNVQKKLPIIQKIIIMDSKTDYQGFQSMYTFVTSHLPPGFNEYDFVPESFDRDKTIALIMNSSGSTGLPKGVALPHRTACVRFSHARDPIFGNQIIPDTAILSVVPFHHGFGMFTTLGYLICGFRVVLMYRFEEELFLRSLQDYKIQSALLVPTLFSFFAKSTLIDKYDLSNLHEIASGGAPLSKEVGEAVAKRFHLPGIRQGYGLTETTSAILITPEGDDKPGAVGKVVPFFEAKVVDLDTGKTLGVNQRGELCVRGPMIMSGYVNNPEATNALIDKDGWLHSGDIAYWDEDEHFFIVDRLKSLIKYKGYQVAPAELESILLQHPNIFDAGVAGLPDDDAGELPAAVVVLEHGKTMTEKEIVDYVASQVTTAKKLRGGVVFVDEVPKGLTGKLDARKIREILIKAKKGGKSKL
Sequence of Follistatin (Homo sapiens) (P19883 whole entry, looked up): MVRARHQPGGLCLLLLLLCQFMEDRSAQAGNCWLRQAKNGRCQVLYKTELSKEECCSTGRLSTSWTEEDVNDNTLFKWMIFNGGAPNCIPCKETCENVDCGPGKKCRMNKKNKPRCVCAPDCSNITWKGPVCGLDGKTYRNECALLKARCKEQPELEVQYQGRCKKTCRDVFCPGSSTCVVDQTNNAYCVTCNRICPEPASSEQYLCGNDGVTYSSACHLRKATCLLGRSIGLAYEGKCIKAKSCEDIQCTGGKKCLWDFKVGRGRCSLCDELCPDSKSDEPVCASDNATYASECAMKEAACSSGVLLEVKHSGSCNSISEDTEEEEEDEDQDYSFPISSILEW
Sequence of Fibroblast growth factor 2 (Homo sapiens) (P09038 whole entry, looked up): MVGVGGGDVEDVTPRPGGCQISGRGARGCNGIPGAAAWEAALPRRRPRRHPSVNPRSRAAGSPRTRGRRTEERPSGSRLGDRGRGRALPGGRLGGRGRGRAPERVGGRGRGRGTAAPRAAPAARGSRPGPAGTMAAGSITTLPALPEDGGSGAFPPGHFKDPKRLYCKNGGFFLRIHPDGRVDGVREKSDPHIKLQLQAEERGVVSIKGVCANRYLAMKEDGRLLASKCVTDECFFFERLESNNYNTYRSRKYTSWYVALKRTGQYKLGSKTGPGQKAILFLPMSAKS

Row | SMILES | composite z-score [1] | composite z-score [2] | composite z-score [3] | composite z-score [4] | composite z-score [5] | composite z-score [6] | z-score [7] | composite z-score (Lefty1) | composite z-score [8] | z-score [9] | composite z-score [10] | z-score [11] | z-score [12] | z-score [13] | z-score [14] | composite z-score [15] | composite z-score [16] | composite z-score (Torsin-1A (Homo sapiens) [17]) | composite z-score (Torsin-1A (Homo sapiens) [18]) | composite z-score [19]
1 | [N-]=[N+]=NCc1ccccc1[C@@H]1OC(c2ccc(OCCCO)cc2)=N[C@]1(CCS(=O)(=O)c1ccccc1)C(=O)NCC(O)CO (stereo not given in full) | 2.39 | 1.28 | 0.546 | 1.03 | 1.29 | 1.05 | -0.145 | 0.171 | 1.16 | -1.93 (inactive) | 0.541 | -0.866 (inactive) | -0.701 (inactive) | 1.71 (inactive) | -1.17 (inactive) | 0.962 | 0.0073 | 1.05 | 1.36 | 0.0169
2 | O=C1OCCC=C[C@H]2OC34C=CCN(Cn5nnc6ccccc65)C(=O)[C@H]3N(CCCCCCO)C(=O)[C@@H]4C12 (stereo not given in full) | -0.832 | -0.48 | -0.235 | -0.907 | -1.29 | -1.24 | 0.324 | -1.28 | -1.07 | -0.718 (inactive) | -0.512 | 0.523 (inactive) | 0.863 (inactive) | 0.191 (inactive) | 0.0417 (inactive) | -1.12 | -0.561 | -0.103 | -0.0648 | -0.643
3 | [N-]=[N+]=Nc1ccccc1[C@H]1OC(c2ccc(OCCCO)cc2)=N[C@@]1(CCS(=O)(=O)c1ccccc1)C(=O)NCCN1CCOCC1 | 1.51 | 1.26 | 0.56 | 0.938 | 1.34 | 0.471 | 0.162 | 0.619 | 0.821 | -6.93 (inactive) | 1.11 | -1.14 (inactive) | 1.38 (inactive) | -0.45 (inactive) | -0.5 (inactive) | 0.866 | 0.283 | 0.484 | 1.47 | 0.273
4 | COc1ccc(NC(=O)O[C@H]2[C@H](OC(=O)Nc3ccccc3)[C@@H](OC(=O)Nc3ccccc3)[C@@H](OC)O[C@@H]2CO)cc1 | 1.77 | 1.21 | 0.634 | 0.825 | 1.34 | 1.72 | -0.506 | 0.512 | 0.626 | 0.0551 (inactive) | 1.48 | -4.91 (inactive) | -1.81 (inactive) | 0.895 (inactive) | -1.52 (inactive) | 0.0017 | 0.0342 | 0.66 | 1.26 | 1.17
5 | CC(C)(C)OC(=O)CC[C@@]1(C(=O)NCc2ccccc2)N=C(c2ccc(OCCCO)cc2)O[C@@H]1c1ccccc1N=[N+]=[N-] | 1.63 | 1.25 | 1.22 | 0.951 | 1.39 | 1.58 | -1.16 | 0.432 | 1.07 | -11 (active) | 0.717 | -2.53 (inactive) | 0.014 (inactive) | 1.73 (inactive) | -0.947 (inactive) | 1.8 | 0.0839 | -0.183 | 1.33 | 0.101
